Out of some 1,800 compounds screened, about 710 (39%) were called active. Roughly 28% stayed inconclusive and do not appear here.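 Rule for the calls: active = luciferase signal rise whose fitted curve crosses a set activity limit at or below the top valid tested dose; inconclusive = flat fit with 30 to 70% rise, or poor fit; inactive = signal falling, flat within 30%, or crossing above top dose.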 The list is a sample of the results. Results with a measured potency or affinity are listed apart.
Assay: luciferase activators in glycosylation-insensitive reporter cells, dose response, counter-screen for N-linked glycosylation inhibitor project, D54 LucT cells, luminescence, cherry pick (AID 624404);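 note: 0% = median neutral control signal and 100% = twice that signal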
Settings: D54 LucT luciferase reporter counterscreen, 24 h; series mostly up to 19.5 µM; activity increase (luciferase signal): at the top concentration

Structure (SMILES)	activity increase (luciferase signal)
NC(=O)CC(NC(=O)Cc1ccc(Cl)cc1)c1ccc(NC2CC3CCC2C3)c([N+](=O)[O-])c1 (stereo not given)	4.52% (inactive)
NC(=O)CC(NC(=O)c1ccc(Br)cc1)c1ccc(N2CCCCCCC2)c([N+](=O)[O-])c1 (stereo not given)	35.9% (inactive)
NC(=O)CC(NC(=O)Cc1ccc(Br)cc1)c1ccc(NCc2cc(F)ccc2F)c([N+](=O)[O-])c1 (stereo not given)	21.3% (inactive)
NC(=O)CC(NC(=O)Cc1ccc(Cl)cc1)c1ccc(NC2CCCC2)c([N+](=O)[O-])c1 (stereo not given)	42.6% (inactive)
O=C(CC1Sc2ccccc2NC1=O)NNc1ccc(Cl)c(Cl)c1 (stereo not given)	28% (inactive)
CCCCOc1ccccc1C1CC(=O)NC2=C1C(=O)CCC2 (stereo not given)	26.3% (inactive)
CC(C)Nc1ccc(C(CC(N)=O)NC(=O)Cc2ccc(Br)cc2)cc1[N+](=O)[O-] (stereo not given)	12.9% (inactive)
COc1ccc(C=CC(=O)c2ccc3cc(OC)c(OC)cc3c2)cc1OC	11.3% (inactive)
COc1ccc(NC(=O)c2cccc(Oc3ccccc3)c2)cn1	187% (inactive)
O=C(NC1CCCCC1)C(c1cccnc1)N(C(=O)CCl)c1cccc(Cl)c1 (stereo not given)	-95.4% (inactive)
Cc1cccc(N2C(=O)CC(N3CCN(C(=O)c4ccccc4)CC3)C2=O)c1 (stereo not given)	26% (inactive)
Cn1c(C(=O)NC2CCCCCC2)cc2c(=O)n(C)c3ccccc3c21	91.6% (inactive)
C[C@H](CO)N1C[C@H](C)[C@@H](CN(C)Cc2ccccc2)Oc2ccc(NC(=O)CCCCCC(=O)Nc3ccccc3N)cc2C1=O	14.3% (inactive)
Cc1ccc(S(=O)(=O)N(C)C[C@@H]2Oc3ccc(NC(=O)CCC(F)(F)F)cc3CC(=O)N([C@@H](C)CO)C[C@@H]2C)cc1	8.68% (inactive)
COc1ccc(CN(C(=O)c2ccc(CN3CCOCC3)o2)C(C(=O)NCC2CCCO2)c2ccc(F)cc2)cc1 (stereo not given)	-5.22% (inactive)
COC(=O)COc1cccc2c(=O)n(CC(=O)NCc3ccccc3)ccc12	51.9% (inactive)
COc1ccc(CC(=O)N/N=C/c2c(C)n(C)c3ccccc23)cc1OC	-5.77% (inactive)
C[C@@H]1[C@@H](Sc2ccccc2)CC(=O)O[C@@H]1c1ccc(-c2ccccc2)cc1	-38% (inactive)
COc1ccc(-c2nc(C(N)=O)c3[nH]c(=O)n(-c4cccc(Cl)c4)c3n2)cc1OC	20.6% (inactive)
COc1ccc(OC)c(S(=O)(=O)Nc2ccc(-c3ccc4nnc(C)n4n3)cc2)c1	51.9% (inactive)
COc1ccc(NC(=O)c2oc3ccccc3c2NC(=O)c2ccco2)cc1	-4.3% (inactive)
COc1cc(OC)cc(C(=O)c2c(C)c(C#N)c3ccccn23)c1	-23.7% (inactive)
CCc1nc(SCC(=O)c2ccc3c(c2)OCCO3)c2ccccc2n1	14.6% (inactive)
Cn1c(SCC(=O)Nc2cccc(F)c2)nc2c([nH]c3ccccc32)c1=O	6.37% (inactive)
CC(=O)N1N=C(c2ccccc2)OC1c1ccc([N+](=O)[O-])s1 (stereo not given)	34.8% (inactive)

Structure (SMILES)	activity increase (luciferase signal)
CCOc1cc(CNc2ccc3cn[nH]c3c2)ccc1OC	-19.4% (inactive)
COC(=O)c1cccc(Nc2c3c(nc4ccccc24)CCC3)c1	19% (inactive)
CC(=O)c1cccc(Nc2cc(C)nc3c(C)cccc23)c1	4.36% (inactive)
Cc1ccc(OCCNC(=O)c2cccc(S(=O)(=O)NCc3ccccc3)c2)cc1	0% (inactive)
CCN(CC)CCCNc1nc2cc(OC)c(OC)cc2c2nc(-c3ccccc3)nn12	22.1% (inactive)
Cc1cc(Br)ccc1NC(=O)CCCOc1cc(=O)n(C)c2ccccc12	58.2% (inactive)
Cc1cc(NC(=O)/C=C/C(=O)N(CC(=O)NC2CCCC2)c2ccc(F)cc2)no1	-17.1% (inactive)
CC(C)CCNC(=O)Cn1c(=O)oc2cc(S(=O)(=O)N3CC(C)CC(C)C3)ccc21 (stereo not given)	29.3% (inactive)
O=C(/C=C/Sc1ccc(C(F)(F)F)cn1)c1ccccc1	14.9% (inactive)
O=C(/C=C/Sc1ccccc1)c1ccccc1	12% (inactive)
O=C(CSc1c2c(nc3ccc(Cl)cc13)CCCC2)N1CCN(C(=O)c2ccco2)CC1	7.36% (inactive)
COc1ccccc1N1CCN(S(=O)(=O)CCNC(=O)c2cc(OC)c(OC)c(OC)c2)CC1	28.3% (inactive)
CCn1c2ccccc2c2cc(NC(=O)c3cc(OC)c(OC)c(OC)c3)ccc21	-0.943% (inactive)
Cc1cc(N2CCCCC2)nc(NCc2ccccc2)n1	-31.7% (inactive)
COCCNc1nc(NCc2ccccc2)nc2ccsc12	-8.4% (inactive)
Cc1cccc2c1NC(=O)/C2=C\C(=O)c1cccs1	20.6% (inactive)
O=C(NCCC1=CCCCC1)C1CCC(CNc2nc(=S)[nH]c3ccccc23)CC1 (stereo not given)	31.7% (inactive)
COc1cc(NC(=O)c2ccccc2F)ccc1NC(=O)c1cc2ccccc2o1	8.43% (inactive)
COC(=O)c1ccccc1-c1ccc(C(c2c(C)[nH][nH]c2=O)c2c(C)[nH][nH]c2=O)o1	-10.3% (inactive)
COc1cc(C2Sc3ccccc3NC3=C2C(=O)OC3)cc(OC)c1OC (stereo not given)	42.2% (inactive)
CCOc1cc(NC(=O)CCl)c(OCC)cc1NC(=O)CCl	11% (inactive)
Cc1cnc(NC(=O)c2cc(S(=O)(=O)N(C)C)ccc2N2CCCC2)s1	-29.3% (inactive)
CCOc1ccc(OCC)c(NC(=O)c2nnn(CC(=O)Nc3cc(C)cc(C)c3)c2N)c1	37.3% (inactive)
CCc1cccc(NC(=O)c2cc(S(=O)(=O)N(C)C)ccc2N2CCCC2)c1	23% (inactive)
CN(C)/N=C/c1ccc(Sc2ccc([N+](=O)[O-])cc2[N+](=O)[O-])o1	4.59% (inactive)

Source: PubChem BioAssay AID624404 (Broad Institute, 2012)
